The list is not random: actives were taken first. Their share in the collection is about 2.1%.
Myeloid diff MLP – induction of myeloid progenitor differentiation, primary screen, cell-based, flow cytometry, MLPCN library. ER-HoxA9 myeloid progenitors, lysozyme-GFP differentiation. calls only at 10 µM. 360,000 tested, 1% active;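 active = normalized GFP-positive differentiation at or above the plate's own cutoff, the solvent-only control mean plus 3 SD; inconclusive = no clear call, values can overlap the other calls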;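 also: cells exposed to compound for four days before flow analysis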
Rpn11 block – Rpn11 (PSMD14) deubiquitinase inhibitors, primary screen, biochemical, fluorescence polarization, uHTS; human 26S proteasome, Ub4-pepOG fluorescence polarization; 20S core pre-blocked with epoxomicin; 360,000 tested, 0.59% active; AID 588493, 2011; inhibition, % at 20 µM; 26S proteasome non-ATPase regulatory subunit 14 (Homo sapiens), O00487;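 active = inhibition at 20 µM, scaled to each plate's controls, above about 33%, limit read from the data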
Target sequence (O00487 whole entry, looked up): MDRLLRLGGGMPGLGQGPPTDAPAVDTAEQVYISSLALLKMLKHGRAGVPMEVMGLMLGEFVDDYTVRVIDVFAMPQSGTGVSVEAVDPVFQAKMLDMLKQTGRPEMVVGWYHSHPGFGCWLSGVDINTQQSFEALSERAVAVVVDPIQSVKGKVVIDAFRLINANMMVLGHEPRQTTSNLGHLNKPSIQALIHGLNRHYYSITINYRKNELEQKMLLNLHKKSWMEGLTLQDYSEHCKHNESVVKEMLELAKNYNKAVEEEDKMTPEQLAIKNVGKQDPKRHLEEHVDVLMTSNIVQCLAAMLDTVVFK
TPT1 inh – Candida albicans TPT1 enzyme inhibitors, primary screen, biochemical, fluorescence polarization | recombinant caTPT1, FP RNA substrate dephosphorylation | 300,000 tested, 0.81% active | tRNA 2'-phosphotransferase TPT1 (Candida albicans SC5314) | inhibition, % at 5 µM | AID 1962, 2009;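 active = inhibition above the mean of all tested compounds plus 3 SD, set per screening campaign, cut at about 24% in these data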;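 also: plate controls were DMSO alone for no effect and ferristatin control at 100 nM for full effect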
HNF4A DNA FP – change in binding of human HNF4A to DNA, primary screen, biochemical, fluorescence polarization, FITC-DNA; Hepatocyte nuclear factor 4-alpha (Homo sapiens), P41235; 1 h; activity change, % at 10 µM; 360,000 tested, 0.3% active; AID 1224865, 2016; in the data active = activity change above about 30%, passing the limit was not always enough
Starred values were filed as active, the others as inactive; i = inactive; ? = inconclusive; · = no result given; + = active, no number.

SMILES	Myeloid diff MLP	Rpn11 block	TPT1 inh	HNF4A DNA FP
COCCCN(C(=O)C1=COCCO1)c1c(N)n(Cc2ccccc2)c(=O)[nH]c1=O	i	5	·	0
COC(CNC(=O)c1ccc(CS(=O)(=O)c2ccc(C)cc2)o1)OC	+	-9	-1	0
C#CCNC(=O)C[C@@H]1C[C@@]2(C(=O)OC)CCCCC=C2N(Cc2ccc(Cl)cc2Cl)C1=O	i	·	·	-1
CCN1CCN(Cc2ccc(NC(=O)c3ccc(C)c(NC(=O)c4c[nH]c5cc(C(F)(F)F)ccc5c4=O)c3)cc2C(F)(F)F)CC1	i	3	-3	55*
COc1cc(OC)cc(-c2c(-c3cccs3)c3cc(-c4ccc5[nH]ccc5c4)ccc3n2C)c1	i	31	·	6
O=c1cc(CN2CCCCC2)c2ccccc2o1	i	8	·	0
Nc1cnc(Nc2ccc(Br)cc2)nc1N	+	8	5	5
COC(=O)Cn1c(=NC(=O)c2cc(-c3cccs3)nc3ccccc23)sc2cc(S(N)(=O)=O)ccc21	i	·	2	29
Cc1noc(C)c1COc1ccc(C(=O)Nc2nnc(CC(C)C)s2)cc1	i	1	·	2
COc1cc(/C=C2\SC(N)=NC2=O)ccc1OCC(=O)Nc1ccc(C)cc1	i	6	2	5
N#CC(C(=O)NCc1ccccc1)c1nc2ccccc2nc1N1CCCC1 (configuration not stated)	+	·	18	27
COc1cc(NC(=O)c2ccc([N+](=O)[O-])o2)ccc1NC(=O)c1cccs1	+	-8	-2	-6
CS(=O)(=O)N1CCc2cc(C(=O)N3CCN(c4ccccc4F)CC3)ccc21	+	-1	-2	1
CCOc1cc(/C=C2\CCC/C(=C\c3cc(Cl)c(O)c(OCC)c3)C2=O)cc(Cl)c1O	+	23	16	7
Cc1ccc(S(=O)(=O)NCC2CCC(C(=O)NC3CCCCC3)CC2)cc1 (configuration not stated)	i	2	0	2
O=C(NNS(=O)(=O)c1ccccc1[N+](=O)[O-])c1ccccc1Cl	+	2	2	-1
CC1=C(C(=O)Nc2ccccc2C(=O)NCc2ccccc2)SCCO1	i	0	0	3
Cc1ccc2nc(N3CCN(S(=O)(=O)c4ccc5c(c4)OCCO5)CC3)c(C#N)cc2c1	i	21	4	8
CC1(C)C(O)=C(c2nc3ccccc3[nH]2)C(=N)N1c1ccccc1	+	18	2	-2
CCn1c2ccccc2c2cc(NC(=O)CSc3nnc(-c4ccccc4)o3)ccc21	+	1	4	0
O=C(O)C1CC=CCC1C(=O)NCc1ccc2c(c1)OCO2 (configuration not stated)	+	-2	-1	5
CC1(C)N=C(N)N=C(N)N1c1ccc(OCCCOc2ccccc2)c(Cl)c1	?	5	0	50*
CCOc1ccccc1NC=C1C(=O)OC2(CCCCC2)OC1=O	i	-3	2	-1
COC(=O)[C@H]1C[C@@]2(O)CN(S(=O)(=O)c3ccc(C)cc3)C[C@@]2(OC(=O)NCc2ccccc2F)C[C@H]1C(=O)OC	+	-4	·	0
Cc1c(S(=O)(=O)c2ccccn2)c(N)n(Cc2ccccc2Cl)c1C	+	29	17	7
SMILES	Myeloid diff MLP	Rpn11 block	TPT1 inh	HNF4A DNA FP
Cc1ccc(C(=O)Nc2ccc(F)c(S(=O)(=O)N3CCOCC3)c2)s1	i	-1	·	-3
Cc1ccc(C2=NOC(C)(c3nnc(-c4ccc(Cl)cc4)o3)C2)cc1 (configuration not stated)	i	-1	0	36*
NC(=O)NN=C1CCC(OCc2ccccc2)CC1CC(=O)O (configuration not stated)	i	-11	·	-4
CCN1C(=O)S/C(=C/c2ccc(Sc3nc4ccccc4[nH]3)o2)C1=O	i	21	0	102*
Cc1ccc(C(=O)N/C(=C\c2ccc(-c3ccc(Cl)cc3)o2)C(=O)NCCCN(C)C)cc1	+	-3	8	3
O=C(Nc1cccc(S(=O)(=O)NC2=NCCCCC2)c1)c1cc(-c2ccncc2)nc2ccccc12	i	0	7	-1
COc1ccc(-c2cc(C(F)(F)F)c3c(N)c(C(=O)NCCSC)sc3n2)cc1	i	15	-4	7
COc1ccc(C(C)(C)C)cc1NC(=O)C1CC(=O)N(C2CCCC2)C1 (configuration not stated)	i	-6	·	1
CCc1nc2cc(NC(=O)C3(C)CCCN(C(C)=O)C3)ccc2o1 (configuration not stated)	i	5	·	0
CN(C)Cc1c[nH]c2nc[nH]c(=O)c12	i	5	·	-4
CCCCc1ccc(NC(=O)c2ccc(NS(C)(=O)=O)cc2)cc1	+	-2	2	-2
CC(=O)Oc1c(C)c(C)c2c(c1C)CC[C@@](C)(CCC[C@H](C)CCC[C@H](C)CCCC(C)C)O2	+	-4	-1	4
Cc1ccc(C)c(N(CC(=O)NC2CCCC2)S(=O)(=O)c2ccccc2)c1	i	-2	-1	-4
Cc1ccc(NC(=O)c2ccc(=O)n(CC(=O)Nc3ccccc3)n2)cc1	i	0	3	5
COc1ccc(S(=O)(=O)NCC(=O)NCc2cc(=O)n(C)c(=O)n2C)cc1C	+	-3	-2	2
Cc1ccc(NC(=O)c2ccc([N+](=O)[O-])o2)c(C)c1	+	8	-2	0
O=C(CN(Cc1ccccc1F)S(=O)(=O)c1ccc(Cl)cc1)NCCCO	i	2	-5	1
COC(=O)C[C@@H]1CC[C@@H](NS(=O)(=O)c2cccc(OC)c2)[C@@H](CO)O1	i	·	·	5
CCOC(=O)C1=C(CSc2nc(CC)c(C)cc2C#N)OC(N)=C(C#N)C1c1ccc(OC)cc1 (configuration not stated)	+	34	9	6
COc1ccc(CNC(=O)c2ccc(Cl)c(S(=O)(=O)N3CCOCC3)c2)cc1OC	+	-8	·	-3
CCCCCOC(=O)C1C2C=CC3(CN(c4ccccc4C)C(=O)C13)O2 (configuration not stated)	+	-4	1	-4
COc1ccc(CCNC(=O)c2coc3ccccc3c2=O)cc1OC	i	32	20	10
C[C@H]1CN([C@@H](C)CO)C(=O)CCCn2cc(nn2)CO[C@@H]1CN(C)C(=O)c1ccncc1	i	-2	·	5
CC(C)c1ccc(C(=O)Nc2ccc(N3CCOCC3)cc2)cc1	+	3	-3	4
C=CC[n+]1c(/C=C2\C=Cc3cc(C)ccc3N2CC)ccc2ccccc21	?	17	6	38*
CC(=O)N1CCN(C2=NC(=O)/C(=C\c3cccs3)S2)CC1	i	2	2	2
COc1ccc(C[C@@H]2OC3(C=CC(=O)C=C3)O[C@H]2Cc2ccc(OC)cc2)cc1	+	12	·	-6

Screening data as filed in PubChem BioAssay.
